Screening results deposited in PubChem by The Scripps Research Institute Molecular Screening Center.
Sampled rows, rich in hits. Any-hit rate of the full collection: about 2.3%.
M1 PAM – human M1 muscarinic receptor positive allosteric modulators, primary screen, CHO-K1 cells, Fluo-8 calcium fluorescence, 1536-well; actives 0.088% (n = 360,000); CHO-K1 hM1, ACh EC20; 0% = ACh EC20, 100% = maximal ACh; activation, % at 3 µM; AID 588819, 2011; in the data active = activation above about 19%, passing the limit was not always enough
Target sequence (P11229 whole entry, looked up): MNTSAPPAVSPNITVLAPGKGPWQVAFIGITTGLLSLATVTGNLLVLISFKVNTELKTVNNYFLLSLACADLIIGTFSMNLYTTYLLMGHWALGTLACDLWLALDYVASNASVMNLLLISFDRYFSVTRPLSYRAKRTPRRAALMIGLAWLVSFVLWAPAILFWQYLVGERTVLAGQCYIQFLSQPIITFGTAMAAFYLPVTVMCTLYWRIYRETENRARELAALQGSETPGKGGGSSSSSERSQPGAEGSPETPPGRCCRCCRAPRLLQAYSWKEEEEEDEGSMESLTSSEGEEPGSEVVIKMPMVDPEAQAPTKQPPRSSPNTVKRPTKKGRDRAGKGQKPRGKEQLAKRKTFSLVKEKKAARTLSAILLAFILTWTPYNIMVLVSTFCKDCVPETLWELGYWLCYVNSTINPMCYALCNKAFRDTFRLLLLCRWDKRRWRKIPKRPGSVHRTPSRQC
CHO-K1 Ca PAM – nonselective calcium activators in parental CHO-K1 cells, primary screen, counter-screen for M1 PAM project, cell-based, Fluo-8 calcium fluorescence, full deck, 1536-well; ATP EC20; 0% at ATP EC20, 100% at ATP max; activation, % at 3 µM; actives 0.02% (n = 360,000);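 active = activation above the run cutoff, the mean activation of all test compounds plus 3 SD, cut at about 40% in these data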;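 note: peak over basal fluorescence ratio in a 140 s read after ATP addition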
CHRM1 agonist – human M1 muscarinic receptor agonists, primary screen, Fluo-8 calcium fluorescence, CHO-K1 cells, HTS | actives 0.33% (n = 360,000) | CHO-K1 hM1, agonist mode; 0% DMSO, 100% acetylcholine EC100 | activation, % at 3 µM;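 active = activation above the run's mean compound activation plus 3 SD, cut at about 16% in these data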;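 note: peak over basal fluorescence ratio within a 140 s kinetic read after compound addition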
CHO-K1 Ca ag – counter-screen for M1 agonists: effect in parental CHO-K1 cells. Fluo-8 calcium fluorescence; scaled to maximal ATP response, vehicle zero. activation, % at 3 µM. actives 0.48% (n = 360,000); in the data active = activation above about 15%;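 note: untransfected CHO-K1 host cells lacking M1 receptor as counterscreen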
CHO-K1 Ca antag – M1 antagonist counterscreen hit in parental CHO-K1 cells; ATP-induced calcium, Fluo-8 fluorescence; inhibition, % at 3 µM; actives 0.6% (n = 360,000);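 active = inhibition above a per-plate cutoff, the plate's mean sample inhibition plus 3 SD, cut at about 24% in these data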
M1 antag – human M1 muscarinic receptor antagonists, primary screen, CHO-K1 cells, Fluo-8 calcium fluorescence, 1536-well | CHO-K1 hM1, ACh EC80 antagonist | inhibition, % at 3 µM | actives 1.3% (n = 360,000);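 active = percent inhibition above its own plate's cutoff, namely the mean of that plate's compound wells plus 3 SD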;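 note: peak over basal fluorescence ratio during 140 s after agonist addition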
Numbers stand for hits; – = inactive; · = no result given.

SMILES	M1 PAM	CHO-K1 Ca PAM	CHRM1 agonist	CHO-K1 Ca ag	CHO-K1 Ca antag	M1 antag
CC(C)C[C@H](NC(=O)c1[nH]cnc1C(=O)Nc1ccc(CNC(=O)OC(C)(C)C)cc1)C(=O)OC(C)(C)C	–	47.7	–	–	–	–
O=C(O)CN1C(=O)c2cccc(Oc3ccc(Cl)cc3)c2C1=O	–	–	–	–	30	–
CCc1cc(C(=O)OCC(=O)N2CCC(c3ccccc3)=N2)sc1C	–	–	–	–	–	48
CC(C)[C@H](NS(=O)(=O)c1ccc2c(c1)OCCO2)C(=O)OCC(=O)Nc1cc(Cl)ccc1Cl	–	–	–	–	–	30.6
COc1c(Cl)cc(C(=O)Nc2cccnc2)cc1Cl	–	–	–	–	–	–
CN(C)CCCN1c2ccc(O)cc2Sc2ccc(Cl)cc21	–	–	–	–	–	100
NS(=O)(=O)c1ccc(NC(=S)NCCc2ccccc2)cc1	–	–	–	–	–	–
COc1cc(CN(C)c2ncnc3sccc23)ccc1OC(F)F	–	–	–	–	–	–
CC[C@H](C)Cc1cn([C@@H](CCCN=C(NC(=O)OC(C)(C)C)NC(=O)OC(C)(C)C)C(=O)NCCCCCCCCCCC(=O)N2CCN(C(=O)OC(C)(C)C)CC2)nn1	–	–	–	–	–	–
Cc1nc(-c2ccc(C(=O)Nc3cc(S(N)(=O)=O)ccc3C)cc2)cs1	–	–	–	–	–	–
CC(CN1CCCCC1)OC(=O)C(C)(c1ccccc1)c1ccccc1 (centres undefined)	–	–	–	–	–	89
O=C(c1ccco1)N(CCC(c1ccccc1)c1ccco1)Cc1ccc(F)cc1 (centres undefined)	–	–	–	–	–	–
Nc1c(C(=O)NCc2ccc3c(c2)OCO3)nnn1Cc1ccc(Br)cc1	–	–	16.5	17.9	–	–
COc1ccc(OC)c(/C=C/C(=O)N(C)CC(=O)Nc2ccc(N3CCOCC3)cc2)c1	–	–	–	–	–	–
O=C(NC1=NCCS1)c1ccc(F)c(S(=O)(=O)N2CCOCC2)c1	–	–	–	–	–	–
COc1ccc(S(=O)(=O)N2CCN(C(=O)c3cccnc3)CC2)cc1OC	–	–	–	–	–	–
Cc1ccc(NC2=NCC(Cc3ccc(Br)cc3)S2)cc1 (centres undefined)	–	–	–	–	–	38
CC(C)(C#CC(O)(c1ccccc1)c1ccccc1)N1CCCCC1	–	–	–	–	–	92.9
CCOc1ccc(NS(=O)(=O)c2ccc(NC(=S)NC(=O)CC(C)C)cc2)cc1	–	–	17.4	–	–	–
O=C(CN1CCOCC1)Nc1ccccc1-c1ccccc1	–	–	–	–	–	–
COc1ccc(S(=O)(=O)Nc2ccccc2C(=O)Nc2nc(-c3ccc(F)cc3)cs2)cc1OC	–	–	–	–	33	–
CCc1ccc(N=Nc2ccc(O)c3[nH]cnc23)cc1	–	–	–	–	–	40.0
Nn1c(Cc2ccccc2)nc2cc(Cl)ccc2c1=O	–	–	–	–	–	–
CC(=O)Nc1ccc(OCC(O)CN2C(C)CCCC2C)cc1 (centres undefined)	–	–	–	–	32	–
Cc1ccc(-n2ncc3c(N4CCN(c5ccccc5)CC4)ncnc32)c(C)c1	–	–	–	–	–	24.1
SMILES	M1 PAM	CHO-K1 Ca PAM	CHRM1 agonist	CHO-K1 Ca ag	CHO-K1 Ca antag	M1 antag
OC(C#CCN1CCCC1)(c1ccccc1)c1ccccc1	–	–	–	–	–	100.2
CC(=O)NC(=S)Nc1ccc(NC(=S)NC(=O)c2cccs2)cc1	–	–	–	–	–	–
O=C(c1ccc(Cl)cc1)C(CN1CCCC1)c1ccccc1 (centres undefined)	–	–	–	–	–	38.4
CCOC(=O)CNC(=O)CNC(=O)c1nn(-c2ccc(OC)c(Cl)c2)c(=O)c2ccccc12	–	–	–	–	25.9	–
COc1ccc(OC)c(CCNC(=O)Cn2nc(C)c3c(C)n(-c4ccccc4)nc3c2=O)c1	–	–	–	–	–	–
O=C(CCC1CCCN(C(=O)c2cc(F)ccc2F)C1)N1CCN(c2ccccn2)CC1 (centres undefined)	–	–	–	–	–	–
CCCC(=O)Nc1ccc2c(c1)nc(CCN1CCN(c3ccccn3)CC1)n2C	–	–	–	–	–	–
COc1ccc(CCC(C)N2CCC(Oc3ccc(C(=O)N4CCCC4)cc3)CC2)cc1 (centres undefined)	–	–	–	–	–	67
Cc1cc(=O)oc2ccc(OCC(=O)N(Cc3ccc(F)cc3)Cc3ccco3)cc12	–	–	–	–	37.5	33.8
CCCNC(=O)c1ccc(S(=O)(=O)c2ccc(OC)cc2)c([N+](=O)[O-])c1	–	–	–	16	–	–
CCCCN(C)C(=O)c1nc2ccccn2c1CN1CCSCC1	–	–	–	–	–	–
COc1cc(CN2CCC(C(=O)NC(c3ccc(-c4ccccc4)cc3)c3cnccn3)CC2)cc(OC)c1 (centres undefined)	–	–	–	–	–	–
CCOC(=O)[C@]12CCCC=C1N(Cc1ccc3c(c1)OCO3)C(=O)[C@H](CC(=O)NCCc1ccccc1OC)C2	·	–	·	–	–	·
CCOc1ccccc1NC(=O)CCn1ccnc1	–	–	–	–	–	–
CC(=O)c1cccc(CN2CCN(Cc3ccc(F)cc3)C(CCO)C2)c1 (centres undefined)	–	–	–	–	–	–
CCCCCCCC[n+]1cccc2c3ccccc3ccc21	–	–	–	–	–	97.9
O=C(COc1ncnc2sccc12)Nc1cccc(S(=O)(=O)N2CCOCC2)c1	–	–	–	–	–	–
CSc1nnc2c3ccccc3n(CCc3ccccc3)c2n1	–	–	–	–	–	–
Cc1ccc(C)c(-c2cc(C(=O)Nc3nccs3)c3ccccc3n2)c1	–	–	–	–	–	33.3
CCCCNc1c(-c2cccc(-c3ccc(OC)cc3)c2)nc2ccc(C)cn12	–	–	–	–	–	59
CC(C)(C)C(=O)Nc1cc(NC(=O)C(C)(C)C)cc(C(=O)Nc2c[nH]c(=O)[nH]c2=O)c1	–	–	–	–	–	–
Cc1ncc([N+](=O)[O-])n1CC(O)CCl (centres undefined)	–	–	16.8	–	–	–
Cc1ccc(N2C(=O)c3cccc(Oc4ccc(Cl)cc4)c3C2=O)c(C)c1	–	–	–	–	–	–
CC(C)(C)NC(=O)CSc1nc2ccc(NC(=O)CSc3nnnn3Cc3ccccc3)cc2s1	–	–	–	–	–	19.1
CCOC(=O)N1CCC2(CC1)NC(=O)c1ccccc1N2	–	–	–	–	–	–
CC1CCN(C(=O)c2ncn3c2c(=O)[nH]c2cccnc23)CC1	–	–	–	–	–	–
